Laboratory results as given in PubChem BioAssay (NCATS).
Where “and” joins values, the source holds several entries; their conditions need not be identical. Equal entries are not always repeated. Values without a mark were called inactive. Inconclusive results are not listed. Entries that show only a call come without a potency. More than one record can exist for a structure, and the calls need not agree. Calls of active or inactive are those of the source. Unless noted, calls come from the whole dose curve; as a rule, active = well fitted curve in the direction sought with a large enough effect; inconclusive = small, poorly fitted or top-dose-only effect, or another doubt; inactive = no such curve, though single readings can be large; an effect the other way counts as inactive or inconclusive.

Tests used:
Hek293T = test: Primary qHTS to identify gynecologic anti-cancer compounds using libraries of approved drugs and bioactive compounds (AID 1345084); details: Gynecologic cancer cell panel viability, ATPlite luminescence, 48 h, control line for the selectivity index; series mostly up to 57.5 µM; note: nearly all actives have a fitted effect of over 55% in size
Outline: (§1)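 Cells, 1,000 per well, plated 16 h, then exposed 48 h at 37 C to compounds. Viability by ATPlite luminescence after 15 min at room temperature.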

JEG-3 = test: as above; details: Gynecologic cancer cell panel viability, ATPlite luminescence, 48 h; series mostly up to 57.5 µM
Outline: as §1

OV90 = test: as above; details: Gynecologic cancer cell panel viability, ATPlite luminescence, 48 h; series mostly up to 57.5 µM
Outline: as §1

PA-1 = test: as above; details: Gynecologic cancer cell panel viability, ATPlite luminescence, 48 h; series mostly up to 57.5 µM
Outline: as §1

SKOV3 = test: as above; details: Gynecologic cancer cell panel viability, ATPlite luminescence, 48 h; series mostly up to 57.5 µM
Outline: as §1

Tov-21-G = test: as above; details: Gynecologic cancer cell panel viability, ATPlite luminescence, 48 h; series mostly up to 57.5 µM
Outline: as §1

Tov112D = test: as above; details: Gynecologic cancer cell panel viability, ATPlite luminescence, 48 h; series mostly up to 57.5 µM
Outline: as §1

[1] = Drug repurposing screens with cells derived from glioblastoma tumor samples (AID 1345199); details: GBM patient neurospheres viability, ATP luminescence, 48 h; note: nearly all actives have a fitted effect of over 40% in size; note: potency is the fitted concentration of half-maximal effect
Outline: (§2)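 Four patient lines of CD133+ GBM neurospheres were screened at several concentrations; hits were retested in those lines plus three slower-growing GBM lines, using 48-hour treatment and ATP-based viability.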

astro = test: as above; details: viability, ATP luminescence, 48 h; series mostly up to 45.9 µM
Outline: as §2

[2] = molecular target: Nuclear receptor subfamily 1 group I member 2 (Rattus norvegicus) (UniProt Q9R1A7); test: qHTS assay for small molecule activators of the rat pregnane X receptor (rPXR) signaling pathway (AID 651751; call rule not given here); details: rPXR reporter cells, luciferase (One-Glo), 24 h
Nuclear receptor subfamily 1 group I member 2 (Rattus norvegicus), sequence (Q9R1A7 whole entry, looked up): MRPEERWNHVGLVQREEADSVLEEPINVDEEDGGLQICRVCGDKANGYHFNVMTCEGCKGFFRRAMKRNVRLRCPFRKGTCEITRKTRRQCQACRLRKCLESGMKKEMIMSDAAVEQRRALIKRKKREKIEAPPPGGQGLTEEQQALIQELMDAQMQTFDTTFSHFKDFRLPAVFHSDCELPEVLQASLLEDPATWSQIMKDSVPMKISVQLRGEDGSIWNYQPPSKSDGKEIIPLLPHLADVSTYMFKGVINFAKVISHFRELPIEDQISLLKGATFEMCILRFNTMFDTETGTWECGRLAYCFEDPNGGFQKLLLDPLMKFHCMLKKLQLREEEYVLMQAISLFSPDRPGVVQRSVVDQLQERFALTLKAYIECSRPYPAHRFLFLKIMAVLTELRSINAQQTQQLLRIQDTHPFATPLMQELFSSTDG

[3] = qHTS assay for small molecule activators of the human pregnane X receptor (PXR) signaling pathway (AID 720659; call rule not given here)
[4] = at 45.9 µM (top of the series), tumour line B
[5] = at 45.9 µM (top of the series), tumour line D
[6] = at 46 µM (top of the series), tumour line A
[7] = at 46.1 µM (top of the series), tumour line C

Compound | Potency (Hek293T) | Potency (JEG-3) | Potency (OV90) | Potency (PA-1) | Potency (SKOV3) | Potency (Tov-21-G) | Potency (Tov112D) | activity, negative = cell killing [1, 4] | activity, negative = cell killing [1, 5] | activity, negative = cell killing [1, 6] | activity, negative = cell killing [1, 7] | Potency (astro) | Potency ([1]; tumour line A) | max response [2] | outcome [3] | activity, negative = cell killing ([1]; at 91.6 µM (top of the series), tumour line A) | activity, negative = cell killing ([1]; at 91.6 µM (top of the series), tumour line B) | activity, negative = cell killing ([1]; at 91.6 µM (top of the series), tumour line D) | activity, negative = cell killing ([1]; at 99.2 µM (top of the series), tumour line C)
CC(COc1ccccc1)NN (stereo not given) | inactive | inactive | inactive | inactive | inactive | inactive | inactive | -5.24% | 14.4% | -26.7% | 4.61% | inactive |  |  |  |  |  |  | 
C/C(=N/NC(=O)c1ccncc1)C(=O)O | inactive | inactive | inactive | inactive | inactive | inactive | inactive |  |  |  |  |  |  |  |  |  |  |  | 
CCO[C@H](Cc1ccc(OCCc2ccc(OS(C)(=O)=O)cc2)cc1)C(=O)O | inactive | inactive | inactive | inactive | inactive | inactive | inactive | -8.78% | -11.2% |  | -26% | inactive | 14.1 µM (active) |  |  |  |  |  | 
O=C(Oc1ccccc1)c1ccccc1O | inactive | inactive | inactive | inactive | inactive | inactive | inactive | -4.53% | 13.5% | -25.7% | -8.91% | inactive |  | 9.53% and -0.74% | inactive |  |  |  | 
O=C(CCCCCCCCC#CI)Oc1ccccc1 | inactive | inactive | inactive | inactive | inactive | inactive | inactive | -16.2% | -0.884% | -21.9% | -10.1% | inactive |  |  |  |  |  |  | 
CC(=O)CC/C=C(\C)CC/C=C(\C)CC/C=C(\C)CCC=C(C)C | inactive | inactive | inactive | inactive | inactive | inactive | inactive | -12.4% | -10.7% |  | 4.26% | inactive |  |  |  |  |  |  | 
C[N+](C)(CCOc1ccccc1)Cc1cccs1 | inactive | inactive | inactive | inactive | inactive | inactive | inactive | -1.12% | -8.83% |  | -14.1% | inactive |  |  |  |  |  |  | 
CC1CC(=O)NN=C1c1ccc(NCC(C)(C)NCC(O)COc2cc(Cl)ccc2C#N)cc1 (stereo not given) | inactive | inactive | inactive | inactive | inactive | inactive | inactive | -23.3% | -27.2% |  |  | inactive | 1.78 µM (active) |  |  |  |  |  | 
O=P(O)(O)OCC(O)CO (stereo not given) | inactive | inactive | inactive | inactive | inactive | inactive | inactive | -9.32% | 5.18% | -22.7% | -0.918% | inactive |  |  |  |  |  |  | 
CO/N=C(/C(=O)N[C@@H]1C(=O)N2C(C(=O)O)=C(Cn3nnc(C)n3)CS[C@H]12)c1csc(N)n1 | inactive | inactive | inactive | inactive | inactive | inactive | inactive | -1.74% | 2.54% | -14.3% | 9.89% | inactive |  |  |  |  |  |  | 
CC(=O)O[C@@H]1C(=O)O[C@@H]2[C@H]1OC(=O)[C@@H]2OC(C)=O | inactive | inactive | inactive | inactive | inactive | inactive | inactive | -13.4% | 5.03% |  | -4% | inactive |  |  |  |  |  |  | 
Brc1ccccc1-c1ccccc1 | inactive | inactive | inactive | inactive | inactive | inactive | inactive |  |  |  |  | inactive |  | 13.4% | inactive | -21.1% | -9.1% | -21.1% | 6.63%
O=C1CC[C@H](C(=O)N2CCCCC2)N1 | inactive | inactive | inactive | inactive | inactive | inactive | inactive | 5.57% | 0.144% | -19.7% | 1.57% | inactive |  |  |  |  |  |  | 
CO[C@]1(NC(=O)CSC(F)F)C(=O)N2C(C(=O)O)=C(CSc3nnnn3CCO)CO[C@H]21 | inactive | inactive | inactive | inactive | inactive | inactive | inactive | 4.83% | -21.2% |  | -14% | inactive |  |  |  |  |  |  | 
CO/N=C(/C(=O)N[C@@H]1C(=O)N2C(C(=O)[O-])=C(C[n+]3ccn4ncccc43)CS[C@H]12)c1nsc(N)n1 | inactive | inactive | inactive | inactive | inactive | inactive | inactive | -6.03% and -3.53% | -11.1% and -14% |  |  | inactive | 8.91 µM (active) |  |  |  |  |  | 
O=C(O)[C@@H](O)[C@H](O)[C@H](O)[C@@H](O)C(=O)O | inactive | inactive | inactive | inactive | inactive | inactive | inactive | -15.2% | 6.93% |  | -6.4% | inactive |  |  |  |  |  |  | 
O=S(=O)(O)c1ccc2nc(-c3ccccc3)[nH]c2c1 | inactive | inactive | inactive | inactive | inactive | inactive | inactive | -3.28% | -9.15% |  | -23.9% | inactive |  |  |  |  |  |  | 
